Reference: the supplement of paper PMC11732987, “Enantioselective OTUD7B fragment discovery through chemoproteomics screening and high-throughput optimisation” (Communications Chemistry, 2025)

Assays:
Assay in all cases: log2 ratio of Biotin-Ahx-Ub-VS probe labelling (fragment/DMSO); higher = less target engagement (more negative = stronger competition), active = hit call of the paper (q ≤ 0.05, log2 ratio ≤ -1)
Details in all cases: compound concentration: 200 uM; treatment time: 3 h
USP19 = target: T1, USP19 (UniProt O94966)
T1 sequence (whole entry): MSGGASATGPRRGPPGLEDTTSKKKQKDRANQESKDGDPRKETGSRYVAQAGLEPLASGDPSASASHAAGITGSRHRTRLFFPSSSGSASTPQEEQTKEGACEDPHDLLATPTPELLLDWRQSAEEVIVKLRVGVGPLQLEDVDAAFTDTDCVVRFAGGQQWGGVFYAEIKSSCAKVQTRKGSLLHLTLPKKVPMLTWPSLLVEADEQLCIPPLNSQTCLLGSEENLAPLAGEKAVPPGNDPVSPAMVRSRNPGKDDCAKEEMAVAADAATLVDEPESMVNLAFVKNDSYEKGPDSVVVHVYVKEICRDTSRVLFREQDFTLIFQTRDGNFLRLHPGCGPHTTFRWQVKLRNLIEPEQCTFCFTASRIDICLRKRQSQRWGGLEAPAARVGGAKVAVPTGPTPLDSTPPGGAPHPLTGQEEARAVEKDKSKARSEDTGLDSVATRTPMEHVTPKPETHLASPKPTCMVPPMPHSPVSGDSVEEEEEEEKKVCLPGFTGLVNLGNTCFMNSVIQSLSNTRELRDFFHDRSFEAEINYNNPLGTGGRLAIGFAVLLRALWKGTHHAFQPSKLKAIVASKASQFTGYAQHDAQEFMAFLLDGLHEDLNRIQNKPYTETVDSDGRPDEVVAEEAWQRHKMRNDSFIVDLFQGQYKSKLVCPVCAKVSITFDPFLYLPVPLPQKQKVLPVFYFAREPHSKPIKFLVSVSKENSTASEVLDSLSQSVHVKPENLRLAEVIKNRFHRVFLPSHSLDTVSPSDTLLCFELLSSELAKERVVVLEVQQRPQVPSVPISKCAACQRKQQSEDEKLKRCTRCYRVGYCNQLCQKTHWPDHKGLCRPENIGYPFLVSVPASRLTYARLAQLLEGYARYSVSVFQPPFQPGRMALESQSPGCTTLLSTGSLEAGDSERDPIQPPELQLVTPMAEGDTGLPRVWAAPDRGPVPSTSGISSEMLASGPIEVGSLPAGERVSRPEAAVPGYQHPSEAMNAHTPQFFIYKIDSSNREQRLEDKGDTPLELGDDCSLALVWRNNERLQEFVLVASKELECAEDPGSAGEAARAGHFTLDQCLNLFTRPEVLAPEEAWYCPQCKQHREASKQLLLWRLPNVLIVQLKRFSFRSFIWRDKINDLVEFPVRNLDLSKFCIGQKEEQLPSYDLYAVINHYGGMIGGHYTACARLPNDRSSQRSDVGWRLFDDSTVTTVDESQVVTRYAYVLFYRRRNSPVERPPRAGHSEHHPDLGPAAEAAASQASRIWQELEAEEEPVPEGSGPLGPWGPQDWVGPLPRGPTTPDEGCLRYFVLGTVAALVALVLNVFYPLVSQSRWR
Outline: (§1)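 Triplicate samples of HEK293T lysate, 495 µg each, received fragment at 200 µM or vehicle for 3 h, followed by Biotin-Ahx-Ub-VS (0.5 µM final) for 1 h. After NeutrAvidin enrichment of labelled DUBs and LysC/trypsin digestion, peptides were run by diaPASEF LC-MS/MS. The values are average log2 fragment/vehicle ratios from global-median-normalised Spectronaut label-free quantities, tested by unpaired t-test on proteins having ≥2 unique peptides.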

USP22 = target: T2, USP22 (UniProt Q9UPT9)
T2 sequence (whole entry): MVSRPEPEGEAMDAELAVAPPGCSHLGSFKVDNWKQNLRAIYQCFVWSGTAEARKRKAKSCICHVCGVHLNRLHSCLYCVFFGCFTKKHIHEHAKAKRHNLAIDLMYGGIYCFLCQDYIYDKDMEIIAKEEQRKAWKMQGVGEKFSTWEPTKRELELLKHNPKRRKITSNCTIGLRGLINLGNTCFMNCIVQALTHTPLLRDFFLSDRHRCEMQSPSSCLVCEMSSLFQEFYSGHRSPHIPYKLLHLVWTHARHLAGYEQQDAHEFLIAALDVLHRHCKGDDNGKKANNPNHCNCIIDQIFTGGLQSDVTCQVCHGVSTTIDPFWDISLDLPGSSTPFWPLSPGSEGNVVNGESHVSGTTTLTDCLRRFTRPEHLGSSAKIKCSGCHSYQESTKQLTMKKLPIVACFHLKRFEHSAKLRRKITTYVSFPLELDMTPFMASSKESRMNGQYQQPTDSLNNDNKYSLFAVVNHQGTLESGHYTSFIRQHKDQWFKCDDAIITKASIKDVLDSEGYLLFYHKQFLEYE
Outline: as §1

USP24 = USP24 (UniProt Q9UPU5)
USP24, sequence (Q9UPU5 whole entry): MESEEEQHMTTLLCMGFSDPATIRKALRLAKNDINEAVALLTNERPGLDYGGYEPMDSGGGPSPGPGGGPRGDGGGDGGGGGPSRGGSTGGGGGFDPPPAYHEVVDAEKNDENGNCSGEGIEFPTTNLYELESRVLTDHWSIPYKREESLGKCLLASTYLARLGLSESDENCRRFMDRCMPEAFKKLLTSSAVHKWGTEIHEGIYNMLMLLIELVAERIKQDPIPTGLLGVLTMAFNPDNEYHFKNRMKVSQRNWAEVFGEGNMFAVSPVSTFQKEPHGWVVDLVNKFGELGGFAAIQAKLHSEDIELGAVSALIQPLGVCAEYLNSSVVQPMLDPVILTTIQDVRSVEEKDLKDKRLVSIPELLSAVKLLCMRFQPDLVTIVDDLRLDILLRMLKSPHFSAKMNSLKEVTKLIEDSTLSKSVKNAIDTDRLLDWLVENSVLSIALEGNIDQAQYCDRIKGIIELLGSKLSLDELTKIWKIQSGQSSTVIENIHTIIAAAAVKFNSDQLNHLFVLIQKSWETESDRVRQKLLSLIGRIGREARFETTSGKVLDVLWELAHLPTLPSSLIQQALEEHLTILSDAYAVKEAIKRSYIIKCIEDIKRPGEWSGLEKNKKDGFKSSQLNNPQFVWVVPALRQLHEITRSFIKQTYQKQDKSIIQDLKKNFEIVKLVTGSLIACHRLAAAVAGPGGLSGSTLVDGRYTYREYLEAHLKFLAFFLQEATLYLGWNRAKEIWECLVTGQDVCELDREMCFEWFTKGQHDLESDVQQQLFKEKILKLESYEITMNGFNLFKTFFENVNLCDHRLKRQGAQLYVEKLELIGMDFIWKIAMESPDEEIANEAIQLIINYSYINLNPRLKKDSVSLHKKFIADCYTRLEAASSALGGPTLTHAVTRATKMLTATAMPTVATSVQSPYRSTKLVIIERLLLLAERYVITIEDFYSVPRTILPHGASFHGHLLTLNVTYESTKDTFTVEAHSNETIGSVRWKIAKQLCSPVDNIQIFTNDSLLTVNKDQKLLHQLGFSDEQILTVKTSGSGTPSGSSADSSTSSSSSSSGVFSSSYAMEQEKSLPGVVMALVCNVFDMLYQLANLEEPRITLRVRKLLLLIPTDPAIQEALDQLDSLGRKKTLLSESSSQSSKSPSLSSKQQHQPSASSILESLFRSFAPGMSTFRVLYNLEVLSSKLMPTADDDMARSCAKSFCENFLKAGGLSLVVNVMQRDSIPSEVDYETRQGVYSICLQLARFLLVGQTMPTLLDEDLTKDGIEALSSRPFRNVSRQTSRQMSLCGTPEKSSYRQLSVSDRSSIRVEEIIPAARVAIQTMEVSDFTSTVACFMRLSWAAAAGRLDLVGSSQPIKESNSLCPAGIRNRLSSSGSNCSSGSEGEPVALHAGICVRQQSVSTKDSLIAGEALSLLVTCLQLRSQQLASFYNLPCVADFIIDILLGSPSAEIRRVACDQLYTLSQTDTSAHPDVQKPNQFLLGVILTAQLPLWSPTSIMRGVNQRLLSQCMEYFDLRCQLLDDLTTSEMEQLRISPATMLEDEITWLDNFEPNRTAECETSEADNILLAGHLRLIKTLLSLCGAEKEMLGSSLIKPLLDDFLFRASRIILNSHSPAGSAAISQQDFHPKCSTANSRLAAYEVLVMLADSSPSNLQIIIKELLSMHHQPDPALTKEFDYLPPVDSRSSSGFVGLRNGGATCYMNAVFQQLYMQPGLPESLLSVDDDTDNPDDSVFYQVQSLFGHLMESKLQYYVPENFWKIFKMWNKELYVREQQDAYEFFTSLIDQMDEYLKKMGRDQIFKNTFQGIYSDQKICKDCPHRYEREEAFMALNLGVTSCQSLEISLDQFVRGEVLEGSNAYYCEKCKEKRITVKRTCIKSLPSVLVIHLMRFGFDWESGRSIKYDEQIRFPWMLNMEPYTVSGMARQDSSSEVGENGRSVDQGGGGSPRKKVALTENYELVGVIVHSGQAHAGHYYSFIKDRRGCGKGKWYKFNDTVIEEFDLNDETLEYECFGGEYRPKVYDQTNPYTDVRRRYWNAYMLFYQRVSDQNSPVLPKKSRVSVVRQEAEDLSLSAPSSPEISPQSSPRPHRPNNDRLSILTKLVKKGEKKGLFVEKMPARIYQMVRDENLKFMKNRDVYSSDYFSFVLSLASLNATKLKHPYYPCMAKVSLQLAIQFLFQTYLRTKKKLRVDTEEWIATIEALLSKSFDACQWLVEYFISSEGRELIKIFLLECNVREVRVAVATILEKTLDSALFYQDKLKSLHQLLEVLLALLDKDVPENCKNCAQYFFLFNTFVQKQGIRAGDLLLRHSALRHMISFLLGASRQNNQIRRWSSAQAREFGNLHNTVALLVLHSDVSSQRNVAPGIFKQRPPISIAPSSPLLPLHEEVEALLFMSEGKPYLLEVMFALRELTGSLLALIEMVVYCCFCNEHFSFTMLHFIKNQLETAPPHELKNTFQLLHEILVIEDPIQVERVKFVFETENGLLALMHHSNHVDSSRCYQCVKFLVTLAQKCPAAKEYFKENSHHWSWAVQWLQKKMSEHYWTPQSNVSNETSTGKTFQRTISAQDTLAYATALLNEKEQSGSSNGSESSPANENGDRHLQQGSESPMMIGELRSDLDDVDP
Outline: as §1

USP25 = target: T3, USP25 (UniProt Q9UHP3)
T3 sequence (whole entry): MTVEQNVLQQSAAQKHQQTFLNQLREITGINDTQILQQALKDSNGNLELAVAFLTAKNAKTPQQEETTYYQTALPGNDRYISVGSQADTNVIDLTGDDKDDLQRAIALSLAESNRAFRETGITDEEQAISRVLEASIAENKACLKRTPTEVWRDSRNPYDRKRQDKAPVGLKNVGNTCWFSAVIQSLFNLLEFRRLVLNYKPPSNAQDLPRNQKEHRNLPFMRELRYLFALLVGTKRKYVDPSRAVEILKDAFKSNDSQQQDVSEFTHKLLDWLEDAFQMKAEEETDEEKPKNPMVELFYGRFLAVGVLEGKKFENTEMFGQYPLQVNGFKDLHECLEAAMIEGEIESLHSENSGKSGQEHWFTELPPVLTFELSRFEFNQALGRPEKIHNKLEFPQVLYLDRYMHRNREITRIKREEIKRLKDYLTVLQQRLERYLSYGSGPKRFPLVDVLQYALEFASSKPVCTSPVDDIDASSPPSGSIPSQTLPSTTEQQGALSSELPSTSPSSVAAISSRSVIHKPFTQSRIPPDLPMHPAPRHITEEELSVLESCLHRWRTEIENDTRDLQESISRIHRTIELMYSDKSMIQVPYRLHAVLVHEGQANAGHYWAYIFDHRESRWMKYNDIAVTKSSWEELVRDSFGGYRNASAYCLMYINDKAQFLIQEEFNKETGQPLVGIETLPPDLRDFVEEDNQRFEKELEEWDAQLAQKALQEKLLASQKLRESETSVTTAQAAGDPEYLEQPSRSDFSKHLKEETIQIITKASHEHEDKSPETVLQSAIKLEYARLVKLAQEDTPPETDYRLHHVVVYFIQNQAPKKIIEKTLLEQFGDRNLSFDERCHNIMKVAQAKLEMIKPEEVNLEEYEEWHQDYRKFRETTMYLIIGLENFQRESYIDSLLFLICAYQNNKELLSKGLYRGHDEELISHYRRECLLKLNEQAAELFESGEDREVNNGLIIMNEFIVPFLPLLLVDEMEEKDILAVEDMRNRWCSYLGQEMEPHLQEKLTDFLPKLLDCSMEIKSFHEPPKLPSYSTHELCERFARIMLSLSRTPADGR
Outline: as §1

USP28 = target: T4, USP28 (UniProt Q96RU2)
T4 sequence (whole entry): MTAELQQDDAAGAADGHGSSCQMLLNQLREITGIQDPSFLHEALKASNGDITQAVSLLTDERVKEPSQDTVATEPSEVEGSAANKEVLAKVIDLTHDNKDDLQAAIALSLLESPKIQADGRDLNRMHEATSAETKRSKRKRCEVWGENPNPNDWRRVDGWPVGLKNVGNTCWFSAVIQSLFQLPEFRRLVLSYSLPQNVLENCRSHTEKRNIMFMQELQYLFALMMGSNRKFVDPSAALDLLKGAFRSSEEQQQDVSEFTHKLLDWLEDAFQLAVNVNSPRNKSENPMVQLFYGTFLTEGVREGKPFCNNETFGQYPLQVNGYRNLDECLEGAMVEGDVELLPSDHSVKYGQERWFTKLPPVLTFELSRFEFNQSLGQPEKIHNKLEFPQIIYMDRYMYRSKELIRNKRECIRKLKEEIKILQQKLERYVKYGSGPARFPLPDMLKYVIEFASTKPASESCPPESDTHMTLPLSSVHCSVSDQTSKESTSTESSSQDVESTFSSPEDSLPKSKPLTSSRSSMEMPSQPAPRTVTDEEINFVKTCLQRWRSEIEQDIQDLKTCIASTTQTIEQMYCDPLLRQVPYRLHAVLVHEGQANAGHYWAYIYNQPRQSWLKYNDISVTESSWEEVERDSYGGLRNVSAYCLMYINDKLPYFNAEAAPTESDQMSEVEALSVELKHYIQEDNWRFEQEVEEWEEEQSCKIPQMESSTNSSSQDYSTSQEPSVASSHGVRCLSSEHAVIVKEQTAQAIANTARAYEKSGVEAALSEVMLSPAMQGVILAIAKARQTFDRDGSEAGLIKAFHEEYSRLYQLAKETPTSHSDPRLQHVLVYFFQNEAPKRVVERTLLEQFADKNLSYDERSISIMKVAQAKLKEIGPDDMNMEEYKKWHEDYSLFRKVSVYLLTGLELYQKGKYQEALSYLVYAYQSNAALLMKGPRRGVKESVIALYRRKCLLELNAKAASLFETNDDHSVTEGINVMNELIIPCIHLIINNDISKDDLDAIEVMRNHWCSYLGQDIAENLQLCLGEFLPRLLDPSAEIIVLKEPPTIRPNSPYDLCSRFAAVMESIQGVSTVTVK
Outline: as §1

Measured: log2 ratio of Biotin-Ahx-Ub-VS probe labelling

O=C(CCl)NCCc1cccc2ccccc12
inactive: USP19 0.0202 | USP22 -0.385 | USP24 -0.0928 | USP25 -0.0781 | USP28 -0.212
